For 17 molecules, outcome and AC50 results are on record in PubChem BioAssay (EPA / NIEHS).

A structure can be active in one record and inactive in another. Activity calls are given as the source filed them. The calls were made as follows: active = hit-call score of the fitted dose curve at least 0.9, where 1 is the maximum; inactive = score below 0.9.

Assay [1] can be described thus: ATG_GRE_CIS: Attagene CIS-FACTORIAL HepG2 Assay for human Glucocorticoid Response Elements (GRE) (AID 2282947). To be noted: HepG2 GRE cis-reporter, Attagene multiplex mRNA; actives raise or lower the signal. In short, it runs like this: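 Multiplexed cis-reporter mRNA induction, HepG2, 24 h post-dose. RT-PCR, FAM-labelled, HpaI-digested amplicons by CE. Bidirectional fit vs DMSO.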

Assay [2] can be described thus: ATG_ISRE_CIS: Attagene CIS-FACTORIAL HepG2 Assay for human Interferon Regulatory Factor 1 (IRF1) binding to an Interferon-Stimulated Response Element (ISRE) (AID 2282948). To be noted: HepG2 ISRE cis-reporter (Attagene), mRNA transcription readout; actives raise or lower the signal. In short, it runs like this: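 Uses HepG2 liver cells transfected with cis-regulated reporters and measures mRNA 24 h post-dosing through RT-PCR, primer-extension labelling and capillary electrophoresis, with DMSO as negative control.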

Assay [3] in a line: ATG_M_32_CIS: Attagene CIS-FACTORIAL HepG2 Assay for M32 Transcription Factor (Internal Marker) (AID 2282949).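 Also: background control marker of the multiplexed CIS panel rather than a real target.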 To be noted: HepG2 Attagene cis-factorial M32 reporter, mRNA; actives raise or lower the signal. In short, it runs like this: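 Using DMSO as baseline, bidirectional curve fits were applied to reporter mRNA signals. These came from transiently transfected HepG2 cells exposed for 24 h, with RNA analysed by RT-PCR, FAM primer extension, HpaI digestion and CE.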

Assay [4] in a line: ATG_M_06_CIS: Attagene CIS-FACTORIAL HepG2 Assay for M06 Transcription Factor (Internal Marker) (AID 2282950). To be noted: HepG2 Attagene CIS-FACTORIAL M06 internal marker reporter; actives raise or lower the signal. In outline: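 Serves as a background control readout. Transfected HepG2 exposed to compounds for 24 h, then reporter transcripts quantified by fluorescent RT-PCR and capillary electrophoresis. Both directions fitted against DMSO baseline.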

Assay [5] has as its target Hypoxia-inducible factor 1-alpha (Homo sapiens) (UniProt Q16665). The assay is described as follows: ATG_HIF1a_CIS: Attagene CIS-FACTORIAL HepG2 Assay for human Hypoxia Inducible Factor 1 (HIF1A) (AID 2282951). The note with it: HepG2 Attagene cis-factorial HIF1a reporter transcription; actives raise or lower the signal. In outline: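 Activity is fitted in both directions relative to DMSO. Reporter transcripts are read by RT-PCR, fluorescent primer extension and capillary electrophoresis after 24 h chemical treatment. The cells are HepG2 carrying transiently transfected cis-element-driven reporter units responding to endogenous factors.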

Assay [6] deals with Hepatocyte nuclear factor 6 (Homo sapiens) (UniProt Q9UBC0). As to the kind of experiment: ATG_HNF6_CIS: Attagene CIS-FACTORIAL HepG2 Assay for human Hepatocyte Nuclear Factor 6 (HNF6) (AID 2282952). To be noted: HepG2 Attagene cis-factorial HNF6 reporter transcription; actives raise or lower the signal. In outline: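 Endogenous transcription factor activity in human HepG2 liver cells was captured through cis-regulated reporter constructs. After 24 h treatment, reporter mRNA was measured by RT-PCR with capillary electrophoresis, and activity was fitted in both directions relative to DMSO.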

Assay [7] deals with Heat shock factor protein 1 (Homo sapiens) (UniProt Q00613). The assay is described as follows: ATG_HSE_CIS: Attagene CIS-FACTORIAL HepG2 Assay for human Heat Shock Transcription Factor 1 (HSE) (AID 2282953). To be noted: HepG2 HSE cis-reporter, Attagene RNA transcription; actives raise or lower the signal. In outline:
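Endogenous transcription factor activity in transiently transfected HepG2, read as reporter mRNA by RT-PCR with fluorescent capillary electrophoresis after 24 h. Gain or loss of signal fitted versus DMSO baseline.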

Assay [8] is described as follows: ATG_MRE_CIS: Attagene CIS-FACTORIAL HepG2 Assay for human Metal Responsive Element (MRE) (AID 2282954). The note with it: HepG2 MRE cis-reporter transcription, Attagene multiplex; actives raise or lower the signal. In outline:
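Multiplexed cis-reporter assay in human HepG2 liver cells, 24 h incubation with test chemical. Reporter transcripts measured by RT-PCR and capillary electrophoresis; values from bidirectional curve fitting versus DMSO.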

In assay [9] the target is Paired box protein Pax-6 (Homo sapiens) (UniProt P26367). As to the kind of experiment: ATG_Pax6_CIS: Attagene CIS-FACTORIAL HepG2 Assay for human Paired Box 6 (PAX6) (AID 2282956). To be noted: HepG2 CIS-FACTORIAL PAX6 reporter transcription, RNA readout; actives raise or lower the signal. In outline: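 DMSO-referenced bidirectional fits of reporter mRNA fluorescence; HepG2 with transient cis-promoter MRTUs, 24 h post-dose, RT-PCR plus capillary electrophoresis detection.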

Assay [10] can be described thus: ATG_PBREM_CIS: Attagene CIS-FACTORIAL HepG2 Assay for human Phenobarbital-responsive Enhancer Module (PBREM) (AID 2282955). The note with it: HepG2 PBREM cis-reporter, Attagene multiplexed transcription; actives raise or lower the signal. In short, it runs like this:
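Endogenous transcription factor activity was read from reporter transcripts in transiently transfected human HepG2 liver cells after 24 h dosing. RT-PCR products were fluorescently labelled, HpaI-cut and sized by capillary electrophoresis; activity fitted bidirectionally against DMSO baseline.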

Sequence of Hepatocyte nuclear factor 6 (Homo sapiens) (Q9UBC0 whole entry, looked up): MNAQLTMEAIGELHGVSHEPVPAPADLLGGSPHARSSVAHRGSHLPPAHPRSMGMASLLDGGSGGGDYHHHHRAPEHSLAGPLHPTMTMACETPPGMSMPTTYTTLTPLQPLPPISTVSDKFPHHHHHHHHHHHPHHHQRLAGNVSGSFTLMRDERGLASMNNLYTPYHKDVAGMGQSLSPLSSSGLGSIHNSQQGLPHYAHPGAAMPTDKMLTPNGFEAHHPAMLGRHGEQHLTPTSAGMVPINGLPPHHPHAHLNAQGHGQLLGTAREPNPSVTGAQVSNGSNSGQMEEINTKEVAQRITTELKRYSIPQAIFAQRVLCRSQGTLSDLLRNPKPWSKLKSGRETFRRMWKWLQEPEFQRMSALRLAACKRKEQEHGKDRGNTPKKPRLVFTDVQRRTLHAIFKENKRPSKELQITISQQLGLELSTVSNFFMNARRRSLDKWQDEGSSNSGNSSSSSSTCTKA
Sequence of Paired box protein Pax-6 (Homo sapiens) (P26367 whole entry, looked up): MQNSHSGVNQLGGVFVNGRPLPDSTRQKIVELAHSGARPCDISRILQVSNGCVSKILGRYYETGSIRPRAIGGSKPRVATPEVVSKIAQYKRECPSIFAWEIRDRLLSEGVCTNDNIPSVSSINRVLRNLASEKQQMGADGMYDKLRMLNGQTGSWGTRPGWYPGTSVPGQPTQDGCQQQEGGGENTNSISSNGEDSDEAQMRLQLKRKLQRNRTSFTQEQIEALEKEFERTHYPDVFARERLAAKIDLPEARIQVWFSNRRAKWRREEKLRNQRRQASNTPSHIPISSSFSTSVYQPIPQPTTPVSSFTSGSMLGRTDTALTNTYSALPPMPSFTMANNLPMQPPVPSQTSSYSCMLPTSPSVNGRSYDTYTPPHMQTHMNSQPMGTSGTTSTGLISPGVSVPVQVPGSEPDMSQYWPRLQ
Sequence of Hypoxia-inducible factor 1-alpha (Homo sapiens) (Q16665 whole entry, looked up): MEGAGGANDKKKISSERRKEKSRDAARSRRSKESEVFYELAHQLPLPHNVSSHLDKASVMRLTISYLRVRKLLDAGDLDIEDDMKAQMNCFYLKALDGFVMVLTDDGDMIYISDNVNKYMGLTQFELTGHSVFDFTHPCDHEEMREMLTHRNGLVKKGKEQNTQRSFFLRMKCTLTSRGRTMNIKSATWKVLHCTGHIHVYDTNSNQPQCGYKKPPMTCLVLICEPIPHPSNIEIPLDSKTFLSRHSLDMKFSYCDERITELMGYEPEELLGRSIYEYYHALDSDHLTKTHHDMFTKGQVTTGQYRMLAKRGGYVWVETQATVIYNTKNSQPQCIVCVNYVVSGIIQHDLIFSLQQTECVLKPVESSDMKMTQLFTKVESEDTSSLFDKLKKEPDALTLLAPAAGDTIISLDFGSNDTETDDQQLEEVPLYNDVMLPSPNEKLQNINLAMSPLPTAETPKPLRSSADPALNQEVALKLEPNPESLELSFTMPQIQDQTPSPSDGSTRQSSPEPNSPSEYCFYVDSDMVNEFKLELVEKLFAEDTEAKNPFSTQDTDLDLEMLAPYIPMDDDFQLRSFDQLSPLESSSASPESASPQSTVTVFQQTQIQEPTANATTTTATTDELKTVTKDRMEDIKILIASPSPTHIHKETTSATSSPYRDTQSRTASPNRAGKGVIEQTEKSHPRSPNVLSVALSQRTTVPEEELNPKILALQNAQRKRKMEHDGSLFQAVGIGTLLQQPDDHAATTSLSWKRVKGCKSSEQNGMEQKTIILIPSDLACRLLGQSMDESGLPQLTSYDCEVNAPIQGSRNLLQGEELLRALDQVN
Sequence of Heat shock factor protein 1 (Homo sapiens) (Q00613 whole entry, looked up): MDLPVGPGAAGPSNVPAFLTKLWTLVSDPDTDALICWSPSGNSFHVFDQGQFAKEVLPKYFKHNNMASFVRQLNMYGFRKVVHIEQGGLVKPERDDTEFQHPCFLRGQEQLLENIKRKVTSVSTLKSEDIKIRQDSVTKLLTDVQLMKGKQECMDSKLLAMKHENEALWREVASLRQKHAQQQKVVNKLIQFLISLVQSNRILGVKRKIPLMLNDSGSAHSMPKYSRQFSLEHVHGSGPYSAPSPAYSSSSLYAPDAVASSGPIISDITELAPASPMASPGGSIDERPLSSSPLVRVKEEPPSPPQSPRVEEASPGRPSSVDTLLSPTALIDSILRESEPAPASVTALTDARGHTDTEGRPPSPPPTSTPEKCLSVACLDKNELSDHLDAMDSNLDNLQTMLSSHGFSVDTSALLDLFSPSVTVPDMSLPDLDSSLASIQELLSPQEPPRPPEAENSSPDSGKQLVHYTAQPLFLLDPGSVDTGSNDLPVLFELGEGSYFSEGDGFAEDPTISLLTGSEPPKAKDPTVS

On to `CC(C)=CC1C(C(=O)OCN2C(=O)C3=C(CCCC3)C2=O)C1(C)C` (stereo not given), for which the molecule was called inactive in assay [1], in [2], in assay [3], in [4] and in assay [6]. Further, the AC50 is 50 µM (active) in [5], 93.9 µM (active) in [7], 64.6 µM (active) in assay [8] and 74 µM (active) in assay [9].

As for `CC(C)N(C(=O)SCC(Cl)=C(Cl)Cl)C(C)C`, the call in assay [1], in [3], in assay [5], in assay [6], in [7] and in assay [10] was inactive. The AC50 in assay [8] was 29.1 µM (active).

`CNc1cnn(-c2cccc(C(F)(F)F)c2)c(=O)c1Cl`: the result in [1], in [3], in [5], in assay [6], in [8] and in assay [10] was inactive. In addition, in assay [7], the AC50 is 10.4 µM (active).

Consider `CCCCN(CC)c1c([N+](=O)[O-])cc(C(F)(F)F)cc1[N+](=O)[O-]`, for which the molecule was classed as inactive in assay [1], in assay [2], in assay [3], in assay [5], in [6] and in assay [7]. The outcome in assay [8] was inactive. In addition, the AC50 in [10] was 14.9 µM (active).

Regarding `C#CC(C)(C)NC(=O)c1cc(Cl)cc(Cl)c1`, the result in assay [1], in [2], in assay [3], in [5], in [6] and in assay [7] was inactive. In assay [9], the call was inactive. Besides, the AC50 in assay [8] and in assay [10] was 50 µM (active) in each case.

Regarding `O=[N+]([O-])c1cc(C(F)(F)F)c(Cl)c([N+](=O)[O-])c1Nc1ncc(C(F)(F)F)cc1Cl`, the results for the concentration at half-maximal activity (AC50) in [1], in [3] and in assay [6] were 20.3 µM (active), 18.1 µM (active) and 17.1 µM (active), respectively. Further, the result in assay [1], in [3], in [4], in assay [5], in assay [6] and in [7] was inactive. Also, the outcome in [8] and in [10] was inactive.

Turning to `CN1COCN(Cc2cnc(Cl)s2)C1=N[N+](=O)[O-]`, the result in assay [1], in assay [2], in assay [3], in [5], in [6] and in assay [7] was inactive. The result in assay [8] was inactive.

With `O=C(O)c1cc(Oc2ccc(C(F)(F)F)cc2Cl)ccc1[N+](=O)[O-]`, the call in assay [1], in [2], in assay [3], in [5], in assay [6] and in assay [7] was inactive. Also, the outcome in [8] and in assay [9] was inactive.

For `CCOP(=S)(OCC)OC(Cl)C(Cl)(Cl)Cl` (stereo not given), the outcome in assay [1], in assay [3], in [5], in [6], in [7] and in assay [10] was inactive. In assay [8], the AC50 is 32.9 µM (active).

With `CCOP(=S)(OCC)Oc1ccc2c(C)c(Cl)c(=O)oc2c1`, the result in [1], in [3], in assay [5], in [6], in [7] and in [8] was inactive. Further, the outcome in assay [10] was inactive.

`Nc1nc(N)nc(NC2CC2)n1`: the result in [1], in assay [3], in assay [4], in assay [5], in [6] and in assay [7] was inactive. In [8], the molecule was classed as inactive.

For the molecule `CNC(=O)Oc1cccc2c1OC(C)(C)O2`, the result in assay [1], in assay [3], in assay [4], in assay [5], in assay [6] and in [7] was inactive. The outcome in assay [10] and in [9] was inactive. Besides, in assay [8], the concentration at half-maximal activity (AC50) is 67.7 µM (active).

For `COc1ccc(C(=CC(=O)N2CCOCC2)c2ccc(Cl)cc2)cc1OC`, the molecule was classed as inactive in [1], in assay [2], in assay [3], in assay [6] and in [7]. In addition, the values for the AC50 in assay [5], in [8] and in [10] were 25.5 µM (active), 30.7 µM (active) and 24.9 µM (active), respectively.

In the case of `FC(F)C(F)(F)OCC(Cn1cncn1)c1ccc(Cl)cc1Cl` (stereo not given), the molecule was classed as inactive in [1], in assay [2], in assay [3], in [4] and in [6]. The AC50 in assay [5] was 75.4 µM (active); in [7] it was 81.4 µM (active); in [8] it was 69.3 µM (active).

In the case of `CCOP(=S)(OCC)Oc1cc(C)nc(C(C)C)n1`, the outcome in [1], in assay [3], in [5], in assay [6], in assay [7] and in assay [8] was inactive. In assay [10], the AC50 was 9.92 µM (active).

Turning to `COP(=O)(OC)C(O)C(Cl)(Cl)Cl` (stereo not given), the outcome in assay [1], in assay [2], in assay [3], in [4], in assay [6] and in assay [7] was inactive. Moreover, the result in assay [10] was inactive. Also, the AC50 in assay [8] is 31.5 µM (active).

In the case of `CCCOc1nn(C(=O)NS(=O)(=O)c2ccccc2C(=O)OC)c(=O)n1C`, the molecule was called inactive in assay [1], in assay [3], in [4], in [5], in assay [6] and in [7]. The call in [8] and in assay [10] was inactive.

Broadly, the AC50 is the midpoint of the concentration-response curve, whichever way the signal moves.
